Measured values: PubChem BioAssay (Tox21)
Inconclusive results are not listed. Unmarked numbers belong to inactive results. Active and inactive are the calls of the source. Calls come from the whole dose curve; as a rule, active = well fitted cell-killing curve with a large enough effect in the repeat runs; inconclusive = weak or mixed curves, or effect the other way; inactive = no such curve, though single readings can be large or run the other way.

Assay: qHTS assay for small molecule activators of the heat shock response signaling pathway - cell viability counter screen (AID 743209); note: nearly all actives have a fitted effect of over 50% in size
Details: HSE-bla HeLa viability, CellTiter-Glo luminescence, 5 h; series mostly up to 62.6 µM; activity change, negative = cytotoxicity: at the top concentration
From the text: U.S. Tox21 Program National Center for Advancing Translational Sciences [NCATS] NIH Chemical Genomics Center [NCGC] U.S. Environmental Protection Agency [EPA] National Institutes of Environmental Health Sciences [NIEHS] National Toxicology Program [NTP] U.S. Food and Drug Administration [FDA] Tox21 Assay Overview: Various chemicals, environmental and physiological stress conditions may lead to the activation of heat shock response/ unfolded protein response (HSR/UPR). There are three heat shock transcription factors (HSFs) (HSF-1, -2, and -4) mediating transcriptional regulation of the human HSR. To identify the compounds that activate HSR signaling, HSE-bla HeLa cell line (Invitrogen, Carlsbad, CA, USA) containing a beta-lactamase reporter gene under the control of the heat shock response elements was used to screen Tox21 10K compound library. The cytotoxicity of the Tox21 compound library against the HSE-bla HeLa cell line was tested in parallel by measuring the cell viability using CellTiter-Glo assay (Promega, Madison, WI) in the same wells.
Tox21 Assay Protocol Summary: The CellSensor HSE-bla HeLa cells (Invitrogen, Carlsbad, CA, USA) were dispensed at 1500 cells/6uL/well into 1536-well black wall/clear bottom plates using a Multidrop combi (Thermo Fisher Scientific, Waltham, MA) dispenser. After the assay plates were incubated at 37 C and 5% CO2 overnight, 23 nL of compounds dissolved in DMSO, positive controls or DMSO only was transferred to the assay plate by a Pintool station (Kalypsys, San Diego, CA). The plates were incubated at 37 C for 5 h. After 1 uL of LiveBLAzerTM B/G FRET substrate was added using a Flying Reagent Dispenser (FRD, Beckman Coulter, Indianapolis, IN, USA), the plates were incubated at room temperature for 2.5 h, and fluorescence intensity was measured by an Envision plate reader (PerkinElmer, Shelton, CT). For cell viability readout that measures cytotoxicity, 3 ul/well of CellTiter-Glo reagent was added into the assay plates using a FRD. After 30 min incubation at room temperature, the luminescence intensity in the plates was measured using a ViewLux (PerkinElmer) plate reader.
% is set by controls: 0 for no effect and ±100 for the full control effect; potency is the fitted concentration of half-maximal effect.

| Structure (SMILES) | activity change, negative = cytotoxicity | Potency |
| --- | --- | --- |
| CSc1ccc(/C=C2/C(C)=C(CC(=O)O)c3cc(F)ccc32)cc1 | -10.8% | – |
| CN(C)C(=O)C1(N2CCCCC2)CCN(CC[C@@]2(c3ccc(Cl)c(Cl)c3)CN(C(=O)c3ccccc3)CCO2)CC1 | – | 51.3 µM (active) |
| CC(C)(C)CC(C)(C)c1ccc(O)c(Cc2ccc(Cl)cc2Cl)c1 | – | 23.7 µM (active) |
| Oc1ccc(N=Nc2ccccc2)cc1 | -2.06% [at 81.1 µM] | – |
| CCCCCCCCCCCC(=O)NCCCN(C)C | – | 49 µM (active) |
| O=C(O)c1c(Cl)cccc1Cl | -9.67% | – |
| COc1ccc(C(=O)/C(Br)=C\C(=O)O)cc1 | -18.7% | – |
| O=C1c2ccccc2Cc2ccccc21 | -2.49% [at 81.1 µM] | – |
| CCCC(=O)OC[C@@H](OC(=O)CCC)[C@@H](OC(=O)CCC)[C@H](Cn1c2nc(=O)[nH]c(=O)c-2nc2cc(C)c(C)cc21)OC(=O)CCC | -5.77% | – |
| CC(C)=CCOc1ccc(/C=C/C(=O)c2ccc(OCC=C(C)C)cc2OCC(=O)O)cc1 | -0.267% | – |
| CC(C)c1ccc2c(c1)CC[C@H]1[C@](C)(CN)CCC[C@]21C | – | 19.5 µM (active) |
| OC1(c2ccc(Cl)c(C(F)(F)F)c2)CCN(CCCC(c2ccc(F)cc2)c2ccc(F)cc2)CC1 | – | 7.5 µM (active) |
| CCc1cc(Cc2cc(CC)cc(C(C)(C)C)c2O)c(O)c(C(C)(C)C)c1 | – | 5.49 µM (active) |
| CCCCCCCC[P+](CCCCCCCC)(CCCCCCCC)CCCCCCCC | – | 5.46 µM (active) |
| C=CC(=O)OCCn1c(=O)n(CCOC(=O)C=C)c(=O)n(CCOC(=O)C=C)c1=O | – | 13.8 µM (active) |
| CCc1cc(SCc2sc(-c3ccc(C(F)(F)F)cc3)nc2CN2CCN(c3ccc(OC)cc3)CC2)ccc1OCC(=O)O | – | 24.5 µM (active) |
| N=C1N=C(N)c2ccccc21 | – | 49 µM (active) |
| CNCc1cc(F)ccc1Oc1ccc(Cl)c(Cl)c1 | -4.47% | – |
| COc1cccc(N)c1 | 1.48% [at 81.1 µM] | – |
| CC(C)(C)CC(C)(C)c1ccc(OCCOCC[N+](C)(C)Cc2ccccc2)cc1 | – | 34.6 µM (active) |

| Structure (SMILES) | activity change, negative = cytotoxicity | Potency |
| --- | --- | --- |
| Cc1cccc(CN2CCN(C(c3ccccc3)c3ccc(Cl)cc3)CC2)c1 (stereo not given) | -12.9% | – |
| Cc1cc(O)c(Cl)c(C)c1Cl | – | 38.9 µM (active) |
| CNC(=O)c1ccccc1 | 0.468% | – |
| CCCCCCCCCCCCCCCCCC[N+](C)(C)C | – | 34.8 µM (active) |
| CC/C(=C(\c1ccc(O)cc1)c1ccc(OCCN(C)C)cc1)c1ccccc1 | – | 27.6 µM (active) |
| Cc1cccc(N(C)C(=S)Oc2ccc3c(c2)C2CCC3C2)c1 (stereo not given) | -0.313% | – |
| Cc1nc(-c2ccc3c(c2)CCN(CCC2CCC(NC(=O)/C=C/c4ccc(F)cc4)CC2)CC3)no1 (stereo not given) | 14.3% [at 29.1 µM] | – |
| CCCC(c1cc(C(C)(C)C)c(O)cc1C)c1cc(C(C)(C)C)c(O)cc1C | – | 12.5 µM (active) |
| C=CC(=O)OCC(CO)(COCC(COC(=O)C=C)(COC(=O)C=C)COC(=O)C=C)COC(=O)C=C | – | 2.72 µM (active) |
| Cc1onc(-c2ccccc2Cl)c1C(=O)N[C@@H]1C(=O)N2[C@@H]1SC(C)(C)[C@@H]2C(=O)O | 13.2% | – |
| CO[Si](CCCNc1ccccc1)(OC)OC | -4.2% | – |
| CCCCCCOC(=O)c1ccc(O)cc1 | -3.89% | – |
| C[C@H]1[C@H]2CC[C@H]3[C@@H]4CC=C5C[C@@H](N(C)C)CC[C@]5(C)[C@H]4CC[C@]23CN1C | 8.43% | – |
| Oc1c(Cl)cc(Cl)c2cccnc12 | -4.11% | – |
| C/C(=C(/OCCOc1ccc(Cl)cc1)c1ccc(Cl)cc1Cl)n1ccnc1 | -27.1% | – |
| Nc1ccc2c3c(cccc13)-c1ccccc1-2 | -2.91% [at 81.1 µM] | – |
| Cc1cc(O)c(C(C)(C)C)cc1Sc1cc(C(C)(C)C)c(O)cc1C | – | 10.9 µM (active) |
| CCN(CC)CCCC(C)Nc1c2ccc(Cl)cc2nc2ccc(OC)cc12 (stereo not given) | -17.1% | – |
| Oc1cccc2cc3cccc(O)c3c(O)c12 | -1.63% [at 81.1 µM] | – |
| O=[N+]([O-])c1ccccc1Nc1ccccc1 | 7.22% | – |
